Source: the supplement of paper PMC7411054
Structures can show the parent of a compound that is named as a salt.

Legend:
Settings in all cases: treatment time: 24 h
A549-ACTB-RAB5A [1] = experiment: phenotypically active (imaging signature differs from DMSO and reproducible) at any of 0.3-9 uM (binary (1 = active, 0 = inactive)); higher = active
Outline: (§1)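 Fifteen gene-edited A549, HepG2 and WPMY1 reporter lines (BFP segmentation plus GFP and RFP/FusionRed markers) were treated at 0.3, 1, 3 or 9 µM for 24 h, four wells each, then imaged live. Live-cell features per well were normalised to DMSO control wells. Deviation required ≥3 of 4 wells beyond the 95th percentile of DMSO Euclidean distances, and reproducibility required median replicate Pearson correlation above the 95th percentile of non-replicates. Phenotypic activity needed both criteria.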

A549-CANX-COX4 [2] = experiment: as above
Outline: as §1

A549-GM130-SQSTM1 [3] = experiment: as above
Outline: as §1

A549-TP53BP1-CLTA [4] = experiment: as above
Outline: as §1

A549-TUBA1B-RELA [5] = experiment: as above
Outline: as §1

HepG2-ACTB-RAB5A = experiment: as above
Outline: as §1

HepG2-CANX-COX4 = experiment: as above
Outline: as §1

HepG2-GM130-SQSTM1 = experiment: as above
Outline: as §1

HepG2-TP53BP1-CLTA = experiment: as above
Outline: as §1

HepG2-TUBA1B-RELA = experiment: as above
Outline: as §1

WPMY1-ACTB-RAB5A = experiment: as above
Outline: as §1

WPMY1-CANX-COX4 = experiment: as above
Outline: as §1

WPMY1-GM130-SQSTM1 = experiment: as above
Outline: as §1

WPMY1-TP53BP1-CLTA = experiment: as above
Outline: as §1

WPMY1-TUBA1B-RELA = experiment: as above
Outline: as §1

A549-ACTB-RAB5A [6] = experiment: lowest phenotypically active concentration; higher = less potent
Outline: as §1

A549-CANX-COX4 [7] = experiment: as above
Outline: as §1

A549-GM130-SQSTM1 [8] = experiment: as above
Outline: as §1

A549-TP53BP1-CLTA [9] = experiment: as above
Outline: as §1

A549-TUBA1B-RELA [10] = experiment: as above
Outline: as §1

Row | SMILES | phenotypically active (A549-ACTB-RAB5A [1]) | phenotypically active (A549-CANX-COX4 [2]) | phenotypically active (A549-GM130-SQSTM1 [3]) | phenotypically active (A549-TP53BP1-CLTA [4]) | phenotypically active (A549-TUBA1B-RELA [5]) | phenotypically active (HepG2-ACTB-RAB5A) | phenotypically active (HepG2-CANX-COX4) | phenotypically active (HepG2-GM130-SQSTM1) | phenotypically active (HepG2-TP53BP1-CLTA) | phenotypically active (HepG2-TUBA1B-RELA) | phenotypically active (WPMY1-ACTB-RAB5A) | phenotypically active (WPMY1-CANX-COX4) | phenotypically active (WPMY1-GM130-SQSTM1) | phenotypically active (WPMY1-TP53BP1-CLTA) | phenotypically active (WPMY1-TUBA1B-RELA) | lowest phenotypically active concentration (A549-ACTB-RAB5A [6]) [µM] | lowest phenotypically active concentration (A549-CANX-COX4 [7]) [µM] | lowest phenotypically active concentration (A549-GM130-SQSTM1 [8]) [µM] | lowest phenotypically active concentration (A549-TP53BP1-CLTA [9]) [µM] | lowest phenotypically active concentration (A549-TUBA1B-RELA [10]) [µM]
1 | CC(C)(Oc1ccc(C2CC2(Cl)Cl)cc1)C(=O)O (stereo unspecified) [ciprofibrate] | 0 (inactive) | 0 (inactive) | 0 (inactive) | 0 (inactive) | 0 (inactive) | 0 (inactive) | 0 (inactive) | 0 (inactive) | 0 (inactive) | 0 (inactive) | 0 (inactive) | 0 (inactive) | 0 (inactive) | 0 (inactive) | 0 (inactive) | – | – | – | – | –
2 | Cc1ccc(-c2csc3ncnc(SCCC(=O)O)c23)cc1 | 0 (inactive) | 0 (inactive) | 0 (inactive) | 0 (inactive) | 0 (inactive) | 0 (inactive) | 0 (inactive) | 0 (inactive) | 0 (inactive) | 0 (inactive) | 0 (inactive) | 0 (inactive) | 0 (inactive) | 0 (inactive) | 0 (inactive) | – | – | – | – | –
3 | CC(=O)CCCCn1c(=O)c2c(ncn2C)n(C)c1=O [Pentoxifylline] | 0 (inactive) | 0 (inactive) | 0 (inactive) | 0 (inactive) | 0 (inactive) | 0 (inactive) | 0 (inactive) | 0 (inactive) | 0 (inactive) | 0 (inactive) | 0 (inactive) | 0 (inactive) | 0 (inactive) | 0 (inactive) | 0 (inactive) | – | – | – | – | –
4 | Cc1c(F)cc(C(=O)NC2CC2)cc1-c1ccc(C(=O)NCC(C)(C)C)cn1 [losmapimod] | 0 (inactive) | 0 (inactive) | 0 (inactive) | 0 (inactive) | 0 (inactive) | 0 (inactive) | 0 (inactive) | 0 (inactive) | 0 (inactive) | 0 (inactive) | 0 (inactive) | 0 (inactive) | 0 (inactive) | 0 (inactive) | 0 (inactive) | – | – | – | – | –
5 | CNCC[C@@H](Oc1ccccc1C)c1ccccc1 [atomoxetine] | 0 (inactive) | 0 (inactive) | 0 (inactive) | 0 (inactive) | 0 (inactive) | 0 (inactive) | 0 (inactive) | 0 (inactive) | 0 (inactive) | 0 (inactive) | 0 (inactive) | 0 (inactive) | 0 (inactive) | 0 (inactive) | 0 (inactive) | – | – | – | – | –
6 | NC(=O)c1ncn([C@@H]2O[C@H](CO)[C@@H](O)[C@H]2O)c1N | 0 (inactive) | 0 (inactive) | 0 (inactive) | 0 (inactive) | 0 (inactive) | 0 (inactive) | 0 (inactive) | 0 (inactive) | 0 (inactive) | 0 (inactive) | 0 (inactive) | 0 (inactive) | 0 (inactive) | 0 (inactive) | 0 (inactive) | – | – | – | – | –
7 | NC(=O)c1cccc(-c2cccc(OC(=O)NC3CCCCC3)c2)c1 | 0 (inactive) | 0 (inactive) | 0 (inactive) | 0 (inactive) | 0 (inactive) | 0 (inactive) | 0 (inactive) | 0 (inactive) | 0 (inactive) | 0 (inactive) | 0 (inactive) | 0 (inactive) | 0 (inactive) | 0 (inactive) | 0 (inactive) | – | – | – | – | –
8 | C=C[C@H]1[C@H](O[C@@H]2O[C@H](CO)[C@@H](O)[C@H](O)[C@H]2O)OC=C2C(=O)NCC[C@H]21 [Bakankosine] | 0 (inactive) | 0 (inactive) | 0 (inactive) | 0 (inactive) | 0 (inactive) | 0 (inactive) | 0 (inactive) | 0 (inactive) | 0 (inactive) | 0 (inactive) | 0 (inactive) | 0 (inactive) | 0 (inactive) | 0 (inactive) | 0 (inactive) | – | – | – | – | –
9 | Cc1cc2cc(NS(=O)(=O)c3ccc(C#N)cc3)ccc2n(C)c1=O | 0 (inactive) | 0 (inactive) | 0 (inactive) | 0 (inactive) | 0 (inactive) | 0 (inactive) | 0 (inactive) | 0 (inactive) | 0 (inactive) | 0 (inactive) | 0 (inactive) | 0 (inactive) | 0 (inactive) | 0 (inactive) | 0 (inactive) | – | – | – | – | –
10 | N[C@@H](CSC(c1ccccc1)(c1ccccc1)c1ccccc1)C(=O)O [S-Trityl-L-cysteine] | 0 (inactive) | 0 (inactive) | 0 (inactive) | 0 (inactive) | 0 (inactive) | 0 (inactive) | 0 (inactive) | 0 (inactive) | 0 (inactive) | 0 (inactive) | 0 (inactive) | 0 (inactive) | 0 (inactive) | 0 (inactive) | 0 (inactive) | – | – | – | – | –
11 | NS(=O)(=O)c1cc2c(cc1Cl)N=C(CSCc1ccccc1)NS2(=O)=O [benzthiazide] | 0 (inactive) | 0 (inactive) | 0 (inactive) | 0 (inactive) | 0 (inactive) | 0 (inactive) | 0 (inactive) | 0 (inactive) | 0 (inactive) | 0 (inactive) | 0 (inactive) | 0 (inactive) | 0 (inactive) | 0 (inactive) | 0 (inactive) | – | – | – | – | –
12 | CC1(COc2ccc(CC3SC(=O)NC3=O)cc2)CCCCC1 (stereo unspecified) [Ciglitazone] | 0 (inactive) | 0 (inactive) | 0 (inactive) | 0 (inactive) | 0 (inactive) | 0 (inactive) | 0 (inactive) | 0 (inactive) | 0 (inactive) | 0 (inactive) | 0 (inactive) | 0 (inactive) | 0 (inactive) | 0 (inactive) | 0 (inactive) | – | – | – | – | –
13 | C1CCN2C[C@@H]3C[C@@H](CN4CCCC[C@@H]34)[C@H]2C1 [Sparteine (-)] | 0 (inactive) | 0 (inactive) | 0 (inactive) | 0 (inactive) | 0 (inactive) | 0 (inactive) | 0 (inactive) | 0 (inactive) | 0 (inactive) | 0 (inactive) | 0 (inactive) | 0 (inactive) | 0 (inactive) | 0 (inactive) | 0 (inactive) | – | – | – | – | –
14 | CN1[C@@H](CC(=O)c2ccccc2)CCC[C@H]1C[C@H](O)c1ccccc1 [Lobeline alpha (-) hydrochoride] | 0 (inactive) | 0 (inactive) | 0 (inactive) | 0 (inactive) | 0 (inactive) | 0 (inactive) | 0 (inactive) | 0 (inactive) | 0 (inactive) | 0 (inactive) | 0 (inactive) | 0 (inactive) | 0 (inactive) | 0 (inactive) | 0 (inactive) | – | – | – | – | –
15 | COc1ccc2cc(CCC(C)=O)ccc2c1 [nabumetone] | 0 (inactive) | 0 (inactive) | 0 (inactive) | 0 (inactive) | 0 (inactive) | 0 (inactive) | 0 (inactive) | 0 (inactive) | 0 (inactive) | 0 (inactive) | 0 (inactive) | 0 (inactive) | 0 (inactive) | 0 (inactive) | 0 (inactive) | – | – | – | – | –
16 | CCN(Cc1ccncc1)C(=O)C(CO)c1ccccc1 (stereo unspecified) [tropicamide] | 0 (inactive) | 0 (inactive) | 0 (inactive) | 0 (inactive) | 0 (inactive) | 0 (inactive) | 0 (inactive) | 0 (inactive) | 0 (inactive) | 0 (inactive) | 0 (inactive) | 0 (inactive) | 0 (inactive) | 0 (inactive) | 0 (inactive) | – | – | – | – | –
17 | C[C@]12CC[C@@H]3c4ccc(O)cc4CC[C@H]3[C@@H]1CC[C@@H]2O [estradiol] | 0 (inactive) | 0 (inactive) | 0 (inactive) | 0 (inactive) | 0 (inactive) | 0 (inactive) | 0 (inactive) | 0 (inactive) | 0 (inactive) | 0 (inactive) | 0 (inactive) | 0 (inactive) | 0 (inactive) | 0 (inactive) | 0 (inactive) | – | – | – | – | –
18 | COc1ccc(C(=O)Nc2sc3c(c2C(N)=O)CCCC3)cc1OC | 0 (inactive) | 0 (inactive) | 0 (inactive) | 0 (inactive) | 0 (inactive) | 0 (inactive) | 0 (inactive) | 0 (inactive) | 0 (inactive) | 0 (inactive) | 0 (inactive) | 0 (inactive) | 0 (inactive) | 0 (inactive) | 0 (inactive) | – | – | – | – | –
19 | Nn1nnc2ccccc21 | 0 (inactive) | 0 (inactive) | 0 (inactive) | 0 (inactive) | 0 (inactive) | 0 (inactive) | 0 (inactive) | 0 (inactive) | 0 (inactive) | 0 (inactive) | 0 (inactive) | 0 (inactive) | 0 (inactive) | 0 (inactive) | 0 (inactive) | – | – | – | – | –
20 | CO/N=C/C1=CCCN(C)C1 [Milameline hydrochloride] | 0 (inactive) | 0 (inactive) | 0 (inactive) | 0 (inactive) | 0 (inactive) | 0 (inactive) | 0 (inactive) | 0 (inactive) | 0 (inactive) | 0 (inactive) | 0 (inactive) | 0 (inactive) | 0 (inactive) | 0 (inactive) | 0 (inactive) | – | – | – | – | –
21 | CCOC(=O)C1=C(C)NC(=S)N[C@H]1c1cccc(O)c1 [Monastrol] | 0 (inactive) | 0 (inactive) | 0 (inactive) | 0 (inactive) | 0 (inactive) | 0 (inactive) | 0 (inactive) | 0 (inactive) | 0 (inactive) | 0 (inactive) | 0 (inactive) | 0 (inactive) | 0 (inactive) | 0 (inactive) | 0 (inactive) | – | – | – | – | –
22 | COc1nc(N)nc2c1ncn2[C@@H]1O[C@H](CO)[C@@H](O)[C@@H]1O [Nelarabine] | 1 (active) | 0 (inactive) | 0 (inactive) | 0 (inactive) | 0 (inactive) | 0 (inactive) | 0 (inactive) | 0 (inactive) | 0 (inactive) | 0 (inactive) | 0 (inactive) | 0 (inactive) | 0 (inactive) | 0 (inactive) | 0 (inactive) | 9 | – | – | – | –
23 | C[C@H]1C[C@@H]2[C@H]([C@@H](O)C[C@@]3(C)[C@H]2CC[C@]3(O)C(=O)CO)[C@@]2(C)C=CC(=O)C=C12 [methylprednisolone] | 1 (active) | 1 (active) | 1 (active) | 1 (active) | 1 (active) | 0 (inactive) | 0 (inactive) | 0 (inactive) | 0 (inactive) | 0 (inactive) | 0 (inactive) | 0 (inactive) | 0 (inactive) | 0 (inactive) | 0 (inactive) | ≤ 0.3 | ≤ 0.3 | ≤ 0.3 | ≤ 0.3 | ≤ 0.3
